In PubChem BioAssay (Tox21):
Records with an inconclusive call do not appear. Unmarked numbers belong to inactive results. The source made the active and inactive calls. Calls follow the shape of the dose curve; as a rule, active = well fitted cell-killing curve with a large enough effect in the repeat runs; inconclusive = weak or mixed curves, or effect the other way; inactive = no such curve, though single readings can be large or run the other way.

Assay: qHTS assay to identify small molecule antagonists of the thyroid receptor (TR) signaling pathway - cell viability counter screen (AID 743064); also: nearly all actives have a fitted effect of over 50% in size
Conditions: GH3.TRE-Luc viability, CellTiter-Fluor, 24 h; series mostly up to 70.3 µM; activity change, negative = cytotoxic: at the top concentration
In short: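 Viability of T3-stimulated (1 nM final) GH3.TRE-Luc cells is measured by CellTiter-Fluor fluorescence after 23.5 h compound exposure at 37 °C plus 30 min reagent incubation.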
% is scaled to controls: 0 for no effect and ±100 for the full control effect; potency is read from the fitted curve at half-maximal effect.

SMILES	activity change, negative = cytotoxic	Potency
NCC1CCCC(CN)C1 (configuration not stated)	0.0937%	–
O=C(C(=O)c1ccccc1)c1ccccc1	7.44%	–
C[N+](C)(C)CCOC(N)=O	15.9%	–
c1cnc2c(n1)CCCC2	0.933%	–
Nc1nccs1	–	inactive
CCCCCCOC(=O)CCCCCCCC(=O)OCCCCCC	6.24%	–
COCCOC	-0.141%	–
C/C=C(\C)C(=O)OCCC(C)CCC=C(C)C (configuration not stated)	7.72%	–
CC(=N\O)/C(C)=N/O	14.4%	–
CC(C)CCCCCOC(=O)CCCCC(=O)OCCCCCC(C)C	-3.89%	–
CO[C@H]1O[C@H](CO)[C@@H](O)[C@H](O)[C@H]1O	0.203%	–
CN1CCN(CCCN2c3ccccc3Sc3ccc(S(=O)(=O)N(C)C)cc32)CC1	–	14.3 µM (active)
O=C(CCCCCCCCC#CI)Oc1ccccc1	-22.2%	–
CCCCN(CCCC)CCCOC(=O)c1ccc(N)cc1	19.6% [at 32.5 µM]	–
CC1=CC(=O)CC(C)(C)C1(O)/C=C/C(C)=C\C(=O)O (configuration not stated)	15.5%	–
CCCC(=O)O[C@]1(C(=O)COC(=O)CC)CC[C@H]2[C@@H]3CCC4=CC(=O)CC[C@]4(C)[C@H]3[C@@H](O)C[C@@]21C	-8.51%	–
Cc1ccccc1N1C(=O)c2cc(S(N)(=O)=O)c(Cl)cc2NC1C (configuration not stated)	–	inactive
Cc1ccc(Nc2nccc(N(C)c3ccc4c(C)n(C)nc4c3)n2)cc1S(N)(=O)=O	-12.7%	–
Cc1ccc(/C=N/n2c(-c3ccccc3)csc2=S)cc1	-26.3%	–
Cc1cnc(C)c(C)n1	6.42% [at 95 µM]	–
CC(C)(C)C(=O)O	-0.518% [at 95 µM]	–
CCCCC(=O)O[C@]1(C(=O)CO)CC[C@H]2[C@@H]3CCC4=CC(=O)CC[C@]4(C)[C@H]3[C@@H](O)C[C@@]21C	-3.44%	–
